Sampled rows, rich in hits. Any-hit rate of the full collection: about 1.2%.
HTT ATP protect: Huntington cell model cytoprotection by ATP luminescence; PC12 HTT-Q103 induced, cytoprotection, ATP luminescence, 40 h; AID 1471; 230,000 tested, 0.14% active; Potency, µM (top dose mostly 56.4 µM), for inactives: cytoprotection (ATP increase), hits mostly activators; further: potency means the concentration at half of the fitted maximal effect; % of control where 0% means no effect; nearly all actives have a fitted effect of over 45% in size
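Compounds added alongside 100 nM tebufenozide, which induces toxic Q103 huntingtin exon 1-GFP in stable PC12 cells; surviving cells quantified by luminescent ATP measurement. Medium: phenol red-free DMEM, 5% equine and 5% calf serum.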
PKM2 activator: increases activity of human pyruvate kinase M2. P14618. purified PKM2, Kinase-Glo ATP luminescence, activation; response scale: 0% is enzyme alone, no compound. Potency, µM (highest dose often 57.5 µM), without a hit: top-dose activation, hits mostly activators. 260,000 tested, 0.34% active. AID 1631; further: potency means the concentration at half of the fitted maximal effect; on the % scale 0 is the no-effect control and ±100 the full control effect; nearly all actives have a fitted effect of over 55% in size
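ATP formation by purified human PK-M2, quantified via coupled luciferase luminescence after 1 h at room temperature with 0.1 mM ADP and 0.5 mM PEP final.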
GLA inh pH 4.5: blocks human alpha-galactosidase A at pH 4.5; purified enzyme, 4-MU-alpha-Gal fluorescence, pH 4.5; activity change, negative = inhibition, % at 105 µM; 230,000 tested, under 10 active; AID 1467;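 further: 0% = full activity with enzyme and -100% = basal without enzyme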
Target sequence (P06280 whole entry, looked up): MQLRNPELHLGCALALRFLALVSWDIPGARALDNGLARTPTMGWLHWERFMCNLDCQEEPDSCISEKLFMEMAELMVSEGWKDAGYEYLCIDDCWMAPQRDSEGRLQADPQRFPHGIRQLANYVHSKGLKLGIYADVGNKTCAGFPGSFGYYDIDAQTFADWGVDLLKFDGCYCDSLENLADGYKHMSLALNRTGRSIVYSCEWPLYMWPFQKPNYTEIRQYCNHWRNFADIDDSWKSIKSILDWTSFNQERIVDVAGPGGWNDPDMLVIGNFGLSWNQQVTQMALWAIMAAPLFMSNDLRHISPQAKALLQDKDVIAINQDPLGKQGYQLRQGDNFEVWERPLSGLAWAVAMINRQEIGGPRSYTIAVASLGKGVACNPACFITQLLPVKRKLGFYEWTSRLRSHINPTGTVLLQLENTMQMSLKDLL
aGal spleen mod: inhibitors or activators of human alpha-galactosidase in spleen homogenate | P06280 | human spleen homogenate, 4MU-alpha-Gal fluorescence, 40 min | Potency, µM (doses to about 80 µM), for the others: at the highest dose activity change, negative = inhibition, actives largely listed as inhibitors | 240,000 tested, 0.008% active;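 further: potency means the concentration at half of the fitted maximal effect; 0% = enzyme with vehicle and -100% = no enzyme basal signal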
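qHTS titration in buffer at pH 5.0. Alpha-galactosidase activity in spleen homogenate was measured via 4-methylumbelliferone release from 1 mM fluorogenic substrate after 40 min at 37C and a pH 10 stop. AC50 came from Hill fits of control-normalized data.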
HTT aggregate: inhibitors of mutant huntingtin aggregate formation in PC12 cells; PC12 HttQ103-GFP aggregates, Acumen cytometry, 40 h; Potency, µM (series often up to 46.1 µM), for inactives: top-dose activity change, negative = inhibition, hits mostly inhibitors; 220,000 tested, 1.1% active; further: potency means the concentration at half of the fitted maximal effect; on the % scale 0 is the no-effect control and ±100 the full control effect; nearly all actives have a fitted effect of over 60% in size
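Compounds (qHTS titration) were added to PC12 cells expressing an ecdysone-driven HTT exon 1 Q103–GFP fusion after induction with 100 nM tebufenozide. Aggregate formation was measured as GFP objects in cell lysates.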
An asterisk follows results filed as active; u = inconclusive; x = not tested or not shown; [ ] = another dose, or the depositor's remark. The call rests on the fitted dose curve; in most records, active means well fitted curve in the direction sought with a large enough effect; inconclusive means small, poorly fitted or top-dose-only effect, or another doubt; inactive means no such curve, though single readings can be large; an effect the other way counts as inactive or inconclusive.

SMILES	HTT ATP protect	PKM2 activator	GLA inh pH 4.5	aGal spleen mod	HTT aggregate
CC(=NCCc1ccccc1)c1c(O)[nH]c(=O)[nH]c1=O	-9%[10 µM]	28µM*	2	-3%	2%[9.22 µM]
Nc1cc(Cl)c2nonc2c1[N+](=O)[O-]	-15%[10 µM]	1%	-1	-3%	4.5µM*
CCCCn1c(N)c(C(=O)OCCOC)c2nc3ccccc3nc21	-5%[10 µM]	-1%	u	u	-4%[9.22 µM]
C[C@@H](Cc1ccc2c(c1)OC(C(=O)O)(C(=O)O)O2)NC[C@H](O)c1cccc(Cl)c1	-5%[1.9 µM]	x	x	x	x
CN=C=S	-5%	x	x	7%	x
CCC(=NCCOc1ccc(Cl)cc1)c1c(O)n(C)c(=O)n(C)c1=O	-23%	0%	-7	-3%	11µM*
C[C@@H]1CC[C@H]2[C@@H](C)C(=O)O[C@@H]3OC4(C)CC[C@@H]1C32OO4 (some centres undefined)	-154%	x	-1	0%	3.2µM*
CC[n+]1c(-c2ccccc2)c2cc(N)ccc2c2ccc(N)cc21	-155%	x	-10	u	14µM*
CC(C)(C)c1cc([N+](=O)[O-])cc(C(C)(C)C)c1O	-33%	2%	-7	4%	7.9µM*
CN(C)[C@@H]1C(=O)C(C(N)=O)=C(O)[C@]2(O)C(=O)C3=C(O)c4c(O)cccc4[C@](C)(O)[C@H]3C[C@@H]12	-20%[10 µM]	x	x	x	x
CC(=O)Nc1ccc(S(=O)(=O)N(C)CCOCc2ccccc2)cc1	3%	-23%	3	1%	11µM*
CC(=O)[O][Hg][c]1ccccc1	-360%	x	17	2%	1.6µM*
CCC(=NCCc1c[nH]c2ccccc12)c1c(O)n(C)c(=O)n(C)c1=O	-28%	17%	2	-9%	7.9µM*
C[C@H]1CC[C@@H]2[C@@H](C)[C@H]3[C@H](C[C@H]4[C@@H]5CC=C6CC(O[C@@H]7O[C@H](CO)[C@H](O)[C@H](O[C@@H]8O[C@H](CO)[C@@H](O)[C@H](O)[C@H]8O)[C@H]7O[C@H]7O[C@@H](C)[C@H](O)[C@@H](O)[C@H]7O)CC[C@]6(C)[C@H]5CC[C@]34C)N2C1 (some centres undefined)	-102%	x	x	3%	22µM*
C=C(C)C(=O)CP(=O)(OCC)OCC	-49%	x	-8	16%	x
N=c1c2c(n(Cc3ccc(Cl)cc3Cl)c3c1CCC3)CCCC2	-49%	1%	6	6%	6.3µM*
